Growth data for 39 molecules are collected here from PubChem BioAssay (NCI).

The panel holds about 83,000 compounds, 20% with a hit somewhere; the sample as a whole holds those more often.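 Growth was measured after 48 h exposure to one concentration of compound in 96-well plates. Values under 10 count as active.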 A number with no mark means an inactive call. Active and inactive are the calls of the source.

The first experiment deals with NCI-H226 lung. Description: NCI-60 one-dose screen, 48 h (100 = growth as untreated, 0 = no growth, -100 = all killed). As to conditions: 10 µM.
As for `COC(=O)[C@@H]1[C@H](O)[C@H](C)[C@H](O)[C@@](C)(O)/C=C\C=C(C)C(=O)Nc2c(C)c(OC(C)=O)c3c(c2O)C(=O)C(C)=C2OCOC(=C23)C(C)=C[C@@](C)(O)[C@H](O)[C@@H](C)[C@H]1OC(C)=O`, the growth is 109%.
For `O=C(CC(C(=O)c1ccccc1)N1CCOCC1)c1ccccc1` (stereo not drawn), the growth is 90.3%.
Still for that read-out and setting: then `COc1ccc(-c2nc(-c3nc4cc(Cl)c(F)cc4[nH]3)c3ccccn23)cc1`, with 85.1%.
For `CCCCCCCCCCCC[n+]1ccc(C(N)=O)cc1`, the growth is 35%.
Take `COC(=O)C1=NNC(=S)N(c2cc(C)[nH]n2)C(=O)C1`: the growth was 99.7%.
The same measure, in the same setting: as for `CCN1Cc2c(/C=C/c3ccccc3)nc3ccc(OC)cc3c2N(c2cccc(Cl)c2)C1`, the figure is 92%; as for `O=C(Nc1ccncc1)C(=O)c1cn(S(=O)(=O)c2cccc3ccccc23)c2ccccc12`, 76.8%.
The same measure, in the same setting: as for `CCN(CC)CCOc1nc2cc(OC)c(OC)cc2c2c1-c1ccc(OC)cc1C2=O`, the figure is 74.3%; as for `Nc1c(C(=O)Nc2cccc(F)c2)sc2nc3c(cc12)C(=O)CCC3`, 64.6%.
Still for that read-out and setting: as for `CN(C)C=Nc1cc(Cl)ccc1Cl`, the figure is 96.3%.
With `CC12O[C@H](C[C@@H](O)[C@H]1O)n1c3ccccc3c3c4c(c5c6ccccc6n2c5c31)C(=O)N(CCCN)C4=O`, the growth is 27.4%.
Still for that read-out and setting: as for `S=C1SCC(c2ccccc2)S1` (stereo not drawn), the figure is 101%; as for `N=C(N)c1ccc(-c2ccc(-c3cccs3)o2)cc1`, 67.5%; as for `CC(C)(C)c1cc(Br)cc(C(C)(C)C)c1O`, 97.5%.
On the same count and under the same terms, then `COc1cc(C(=O)/C=C/c2cc(-c3cc(OC)c(OC)c(OC)c3)n[nH]2)cc(OC)c1OC`, with 36.8%; and `COc1cc(NC(=O)CCSc2nc3ccc(Cl)cc3c(=O)n2Cc2ccccc2)cc(OC)c1OC`, with 31.1%; and `COc1ccc(-c2nn(-c3cccc(NC(=O)Nc4cccc(C(F)(F)F)c4)c3)cc2-c2ccncc2)cc1Cl`, with 25.7%.
Take `COc1ccc(-c2nn(-c3cccc(NC(=O)c4ccc(Cl)c(Cl)c4)c3)cc2-c2ccncc2)cc1Cl`: the growth was 83.5%.
The same measure, in the same setting: then `CC(C)(C#N)Nc1ccccc1`, with 95.8%; and `O=S(=O)(Nc1ccccn1)c1ccc(N=Nc2ccc(O)c3ncccc23)cc1`, with 21.3%.
For the molecule `CC(C)C[C@H](NC(=O)[C@H](Cc1cccc2ccccc12)NS(=O)(=O)c1cccc2cccnc12)B(O)O`, the growth was -66.6% (active).
Regarding `COc1cc(Cl)cc(-c2nn(-c3cccc(NC(=O)Nc4ccc(Cl)c(C(F)(F)F)c4)c3)cc2-c2ccncc2)c1`, the growth was -2.82% (active).
In the case of `O=C(Nc1ccc(CN2CCc3nc4cc(O)c(O)cc4cc32)cc1)c1ccc(Cl)c(Cl)c1`, the growth was 78.7%.
On the same count and under the same terms, then `CN(C)Cc1cn(-c2ncc(-c3ccc(C(F)(F)F)cc3)c(NC3CCCCCC3)n2)nn1`, with 88.8%; and `O=C(CSSCC(=O)c1ccc(Cl)cc1)c1ccc(Cl)cc1`, with 88.6%.
Consider `COc1ccc2c(c1OC)O/C(=C\c1ncc([N+](=O)[O-])n1C)C2=O`, for which the growth was 66.6%.
Still for that read-out and setting: then `Nc1ncn([C@@H]2O[C@H](CO)[C@@H](O)[C@H]2O)c(=O)n1`, with 45.9%; and `CSC1=NCCCC1`, with 97.3%; and `COc1ccc(/C=C2/CN(CCC#N)C/C(=C\c3ccc(OC)cc3)C2=O)cc1`, with -6.76% (active).
The same measure, in the same setting: as for `c1ccc([C@H]2CN3CCSC3=N2)cc1`, the figure is 97.4%.
In the case of `COc1cc(Cl)cc(-c2nn(-c3cccc(NC(=O)c4ccc(N5CCOCC5)c(C(F)(F)F)c4)c3)cc2-c2ccncc2)c1`, the growth is 64.2%.
The same measure, in the same setting: then `COc1ccc(OC)c(/C=C/c2nc(SCc3ccccc3)n(-c3ccc(Cl)cc3)n2)c1`, with 72.7%.
Still for that read-out and setting: then `COc1ccc(N=C2C(=Nc3ccc(OC)cc3)N(c3ccc(N(C)C)cc3)C(=S)N2c2ccc(OC)cc2)cc1`, with 104%.
Still for that read-out and setting: as for `CCCCCCN1CCN(Cc2ccc(N(CC)CC)cc2)C(=O)C1=O`, the figure is 64.2%.
For `N#Cc1ncc(-c2ccc(C(F)(F)F)cc2)c(NCc2cc(C(F)(F)F)cc(C(F)(F)F)c2)n1`, the growth is 43.8%.
On the same count and under the same terms, then `COc1ccc2c(c1)O/C(=C\c1ccc([N+](=O)[O-])s1)C2=O`, with 69.9%.
Same read-out and setting: as for `CCCCN(CCCC)c1cc(C(=O)CCCCCN)c2ccccc2n1`, the figure is 93%; as for `O=C(O)CCCCSc1ncnc2nc[nH]c12`, 98.6%.
`O=C(Nc1cccc(-n2cc(-c3ccncc3)c(-c3ccc(O)c(Cl)c3)n2)c1)c1cc(C(F)(F)F)cc(C(F)(F)F)c1`: the growth was 75.9%.

Another experiment has as its system NCI-H322M lung. Described as above. As to conditions: 10 µM.
`COC(=O)[C@@H]1[C@H](O)[C@H](C)[C@H](O)[C@@](C)(O)/C=C\C=C(C)C(=O)Nc2c(C)c(OC(C)=O)c3c(c2O)C(=O)C(C)=C2OCOC(=C23)C(C)=C[C@@](C)(O)[C@H](O)[C@@H](C)[C@H]1OC(C)=O`: the growth was 125%.
On the same count and under the same terms, then `O=C(CC(C(=O)c1ccccc1)N1CCOCC1)c1ccccc1` (stereo not drawn), with 109%.
Same read-out and setting: as for `COc1ccc(-c2nc(-c3nc4cc(Cl)c(F)cc4[nH]3)c3ccccn23)cc1`, the figure is 69.6%.
Regarding `CCCCCCCCCCCC[n+]1ccc(C(N)=O)cc1`, the growth was 88.7%.
For the molecule `COC(=O)C1=NNC(=S)N(c2cc(C)[nH]n2)C(=O)C1`, the growth is 94.5%.
As to `CCN1Cc2c(/C=C/c3ccccc3)nc3ccc(OC)cc3c2N(c2cccc(Cl)c2)C1`, the growth was 90.7%.
`O=C(Nc1ccncc1)C(=O)c1cn(S(=O)(=O)c2cccc3ccccc23)c2ccccc12`: the growth is 86%.
The same measure, in the same setting: then `CCN(CC)CCOc1nc2cc(OC)c(OC)cc2c2c1-c1ccc(OC)cc1C2=O`, with 83.9%.
As for `Nc1c(C(=O)Nc2cccc(F)c2)sc2nc3c(cc12)C(=O)CCC3`, the growth was 58.8%.
Take `CN(C)C=Nc1cc(Cl)ccc1Cl`: the growth was 104%.
Same read-out and setting: then `CC12O[C@H](C[C@@H](O)[C@H]1O)n1c3ccccc3c3c4c(c5c6ccccc6n2c5c31)C(=O)N(CCCN)C4=O`, with 56.3%; and `S=C1SCC(c2ccccc2)S1` (stereo not drawn), with 111%; and `N=C(N)c1ccc(-c2ccc(-c3cccs3)o2)cc1`, with 12.8%.
For the molecule `CC(C)(C)c1cc(Br)cc(C(C)(C)C)c1O`, the growth was 96.7%.
On to `COc1cc(C(=O)/C=C/c2cc(-c3cc(OC)c(OC)c(OC)c3)n[nH]2)cc(OC)c1OC`, for which the growth is -8.96% (active).
Still for that read-out and setting: as for `COc1cc(NC(=O)CCSc2nc3ccc(Cl)cc3c(=O)n2Cc2ccccc2)cc(OC)c1OC`, the figure is 83.1%.
For `COc1ccc(-c2nn(-c3cccc(NC(=O)Nc4cccc(C(F)(F)F)c4)c3)cc2-c2ccncc2)cc1Cl`, the growth is 24.4%.
`COc1ccc(-c2nn(-c3cccc(NC(=O)c4ccc(Cl)c(Cl)c4)c3)cc2-c2ccncc2)cc1Cl`: the growth was 83.6%.
On the same count and under the same terms, then `CC(C)(C#N)Nc1ccccc1`, with 124%; and `O=S(=O)(Nc1ccccn1)c1ccc(N=Nc2ccc(O)c3ncccc23)cc1`, with -11.8% (active); and `CC(C)C[C@H](NC(=O)[C@H](Cc1cccc2ccccc12)NS(=O)(=O)c1cccc2cccnc12)B(O)O`, with -9.95% (active).
As to `COc1cc(Cl)cc(-c2nn(-c3cccc(NC(=O)Nc4ccc(Cl)c(C(F)(F)F)c4)c3)cc2-c2ccncc2)c1`, the growth is 18.7%.
On the same count and under the same terms, as for `O=C(Nc1ccc(CN2CCc3nc4cc(O)c(O)cc4cc32)cc1)c1ccc(Cl)c(Cl)c1`, the figure is 94%.
Still for that read-out and setting: as for `CN(C)Cc1cn(-c2ncc(-c3ccc(C(F)(F)F)cc3)c(NC3CCCCCC3)n2)nn1`, the figure is 88.3%.
For the molecule `O=C(CSSCC(=O)c1ccc(Cl)cc1)c1ccc(Cl)cc1`, the growth is 72.2%.
Consider `COc1ccc2c(c1OC)O/C(=C\c1ncc([N+](=O)[O-])n1C)C2=O`, for which the growth is 84.1%.
The same measure, in the same setting: as for `Nc1ncn([C@@H]2O[C@H](CO)[C@@H](O)[C@H]2O)c(=O)n1`, the figure is 15.9%.
Still for that read-out and setting: then `CSC1=NCCCC1`, with 113%.
Same read-out and setting: then `COc1ccc(/C=C2/CN(CCC#N)C/C(=C\c3ccc(OC)cc3)C2=O)cc1`, with 76%.
Take `c1ccc([C@H]2CN3CCSC3=N2)cc1`: the growth was 101%.
Same read-out and setting: as for `COc1cc(Cl)cc(-c2nn(-c3cccc(NC(=O)c4ccc(N5CCOCC5)c(C(F)(F)F)c4)c3)cc2-c2ccncc2)c1`, the figure is 89.6%; as for `COc1ccc(OC)c(/C=C/c2nc(SCc3ccccc3)n(-c3ccc(Cl)cc3)n2)c1`, 82.9%.
In the case of `COc1ccc(N=C2C(=Nc3ccc(OC)cc3)N(c3ccc(N(C)C)cc3)C(=S)N2c2ccc(OC)cc2)cc1`, the growth was 90.3%.
With `CCCCCCN1CCN(Cc2ccc(N(CC)CC)cc2)C(=O)C1=O`, the growth was 32%.
As for `N#Cc1ncc(-c2ccc(C(F)(F)F)cc2)c(NCc2cc(C(F)(F)F)cc(C(F)(F)F)c2)n1`, the growth was 70.2%.
On the same count and under the same terms, then `COc1ccc2c(c1)O/C(=C\c1ccc([N+](=O)[O-])s1)C2=O`, with 29.7%; and `CCCCN(CCCC)c1cc(C(=O)CCCCCN)c2ccccc2n1`, with -30.8% (active); and `O=C(O)CCCCSc1ncnc2nc[nH]c12`, with 90.2%.
`O=C(Nc1cccc(-n2cc(-c3ccncc3)c(-c3ccc(O)c(Cl)c3)n2)c1)c1cc(C(F)(F)F)cc(C(F)(F)F)c1`: the growth is 74.3%.
